Experimental findings from PubChem BioAssay (NCI) are described below.

Structures are written as SMILES. About 83,000 compounds went through this panel and 20% of them were active in at least one assay; those are over-represented in the sample as a whole.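 Single-dose data. Exposure time 48 hours. Values below 10 considered active.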 Unmarked numbers belong to inactive results. Calls of active or inactive are those of the source.

The subject of the assay is HL-60(TB) leukemia. Kind of assay: NCI-60 one-dose screen, 48 h (100 = growth as untreated, 0 = no growth, -100 = all killed). Particulars: 10 µM unless noted.
As for `COc1c(OCCCN2CCOCC2)ccc2c3n(c(=NC(=O)c4cnc(N)nc4)nc12)CCN3`, the growth was 11.3%. Next, `COc1ccc(OC)c(C(=O)c2oc3ccc(Br)cc3c2N)c1`: -10.2% (active).

Turning to `CCN1C(=O)N(CC)C2C1N=C(SCc1ccc(Cl)cc1)N2/N=C/C=C/c1ccccc1OC` (stereo unspecified), the growth was 37.9%. Next, `Fc1ccc2[nH]cc(SSc3c[nH]c4ccc(F)cc34)c2c1`: -32.3% (active); `O=c1c2cc(F)ccc2sc2c(NCCN3CCOCC3)nc3ccccc3c12`: 65.3%; `COC(=O)[C@H](C(C)C)n1c(=O)c2cc(OC)c(OC)cc2c2cnc3[nH]ccc3c21`: 16.1%. Next, `N#Cc1c(-c2ccc(Cl)cc2)nc(NN=Cc2cccc(Cl)c2)nc1N1CCOCC1`: 71.5%; `Cc1cc(-c2ccccc2)nc2ccccc12`: 90.8%.

`CC1CCC(n2cnc3c(Cl)ncnc32)O1` (stereo unspecified): the growth is 112%. The same measure for `N#C/C(=C\c1ccc2c(c1)OCO2)c1ccccc1`: 62%.

In the case of `COc1ccc(C2c3ccccc3NC(=O)N2C2CCN(C)CC2)c(OC)c1` (stereo unspecified), the growth is 92.7%.

As for `CC(N)C(Cc1ccccc1)c1ccc(Cl)cc1` (stereo unspecified), the growth is 66.5%. Regarding `Cc1ccc(NC(=O)CCl)cc1Cl`, the growth was 106%. The same measure for `CCN1C(=S)N(c2ccccc2)C2C1NN=c1s/c(=C3\C(=O)N(C(C)C)c4ccccc43)c(=O)n12` (stereo unspecified): 96.6%; for `CCN1C(=O)N(CC)C2C1NN=c1s/c(=C\c3ccc[nH]3)c(=O)n12` (stereo unspecified): -48% (active). As to `CC(C)(C)c1cc(C[P+](c2ccc(Cl)cc2)(c2ccc(Cl)cc2)c2ccc(Cl)cc2)cc(C(C)(C)C)c1O`, the growth was 3.1% (active).
